Results on 27 molecules are retold here after PubChem BioAssay (NCATS).

“And” between values parts separate entries of the source, which are not always exact repeats. Equal entries are not always repeated. Records with an inconclusive call do not appear. More than one record can exist for a structure, and the calls need not agree. The source made the active and inactive calls. Calls follow the shape of the dose curve; as a rule, active = well fitted curve in the direction sought with a large enough effect; inconclusive = small, poorly fitted or top-dose-only effect, or another doubt; inactive = no such curve, though single readings can be large; an effect the other way counts as inactive or inconclusive.

Experiment [1] addresses Cytochrome P450 2C9 (Homo sapiens) (UniProt P11712). In words: qHTS Assay for Inhibitors and Substrates of Cytochrome P450 2C9 (AID 883). Also: nearly all actives have a fitted effect of over 60% in size. Also: potency is read from the fitted curve at half-maximal effect. As to activity change, negative = inhibition: % is scaled to controls: 0 for no effect and ±100 for the full control effect. Put shortly:
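Signal: luciferase luminescence reporting luciferin produced by CYP2C9. Conditions: 10nM enzyme, Luciferin-H 100uM at KM, 25mM KPO4, 37C, 60 min NADPH-driven reaction. Reference: 57uM sulphaphenazole as 100% inhibition.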

The target in experiment [2] is Cytochrome P450 3A4 (Homo sapiens) (UniProt P08684). In words: qHTS Assay for Inhibitors and Substrates of Cytochrome P450 3A4 (AID 884). Also: nearly all actives have a fitted effect of over 50% in size. Also: potency is read from the fitted curve at half-maximal effect. As to activity change, negative = inhibition: series mostly up to about 57 µM; % is scaled to controls: 0 for no effect and ±100 for the full control effect. Put shortly:
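20 nM human CYP3A4 with 25 uM Luciferin-PPXE (at KM) in 200 mM KPO4, preincubated 10 min with compound; NADPH regeneration started a 60 min RT reaction. Luciferin detected by luminescence, normalized to 57 uM ketoconazole as full inhibition.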

Experiment [3] concerns the target Cytochrome P450 2D6 (Homo sapiens) (UniProt P10635). In words: qHTS Assay for Inhibitors and Substrates of Cytochrome P450 2D6 (AID 891).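 Also: luciferin methyl ether substrate demethylated by CYP2D6 with NADPH regeneration; % is scaled to controls: 0 for no effect and ±100 for the full control effect; nearly all actives have a fitted effect of over 60% in size.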 The method, boiled down:
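Human CYP2D6 (5 nM) with 30 uM Luciferin-ME EGE (at Km) in 100 mM KPO4, compound preincubated 10 min, then NADPH regeneration system for 60 min at room temperature. Luciferin read by luminescence; normalized to 1.43 uM quinidine.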

Experiment [4] deals with Cytochrome P450 2C19 (Homo sapiens) (UniProt P33261). In words: qHTS Assay for Inhibitors and Substrates of Cytochrome P450 2C19 (AID 899). Also: nearly all actives have a fitted effect of over 60% in size. Also: potency is read from the fitted curve at half-maximal effect. Put shortly: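 Signal comes from luciferase acting on luciferin released by CYP2C19-mediated hydroxylation of Luciferin-H EGE, 10uM (KM). Assay mix: 5nM enzyme, 50mM KPO4; 60 min at 37C with NADPH regeneration. Data normalized against 57uM ketoconazole.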
Chain of Cytochrome P450 2C19 (Homo sapiens) (P33261 whole entry, looked up): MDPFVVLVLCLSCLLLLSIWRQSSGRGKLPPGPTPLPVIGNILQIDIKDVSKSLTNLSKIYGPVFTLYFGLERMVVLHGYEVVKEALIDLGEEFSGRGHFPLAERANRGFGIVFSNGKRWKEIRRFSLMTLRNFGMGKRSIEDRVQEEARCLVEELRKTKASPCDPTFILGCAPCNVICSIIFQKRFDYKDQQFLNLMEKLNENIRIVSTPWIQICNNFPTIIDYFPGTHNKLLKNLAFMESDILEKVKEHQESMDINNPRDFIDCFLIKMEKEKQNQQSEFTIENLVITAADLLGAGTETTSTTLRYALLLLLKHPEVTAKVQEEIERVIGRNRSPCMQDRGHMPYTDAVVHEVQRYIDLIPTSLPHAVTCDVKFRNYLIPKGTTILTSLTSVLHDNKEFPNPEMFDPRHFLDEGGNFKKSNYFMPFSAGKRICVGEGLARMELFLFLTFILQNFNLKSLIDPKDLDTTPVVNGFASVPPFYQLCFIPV

For experiment [5], the target named is Cytochrome P450 3A4 (Homo sapiens) (UniProt P08684). In words: qHTS Assay for Activators of Cytochrome P450 3A4 (AID 885). Also: nearly all actives have a fitted effect of over 65% in size. Put shortly: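 Signal was normalized against complete inhibition by 57 uM ketoconazole. The reaction used 20nM CYP3A4 with 25uM Luciferin-PPXE, 10-min compound preincubation and a 60-min NADPH-supported step at RT.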
Chain of Cytochrome P450 3A4 (Homo sapiens) (P08684 whole entry, looked up): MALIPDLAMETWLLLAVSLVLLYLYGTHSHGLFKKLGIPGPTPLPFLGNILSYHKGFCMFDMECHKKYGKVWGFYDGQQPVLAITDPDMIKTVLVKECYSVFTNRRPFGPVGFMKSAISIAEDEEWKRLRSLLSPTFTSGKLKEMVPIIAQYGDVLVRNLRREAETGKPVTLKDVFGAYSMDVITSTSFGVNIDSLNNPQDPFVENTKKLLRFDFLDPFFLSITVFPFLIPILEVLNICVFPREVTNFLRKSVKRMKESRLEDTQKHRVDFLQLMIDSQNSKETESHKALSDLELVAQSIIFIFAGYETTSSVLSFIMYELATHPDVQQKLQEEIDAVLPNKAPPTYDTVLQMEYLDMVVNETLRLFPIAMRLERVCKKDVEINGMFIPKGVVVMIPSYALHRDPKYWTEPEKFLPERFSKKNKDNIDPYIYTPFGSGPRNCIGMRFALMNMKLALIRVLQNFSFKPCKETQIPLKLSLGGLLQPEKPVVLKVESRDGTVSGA

Chain of Cytochrome P450 2D6 (Homo sapiens) (P10635 whole entry, looked up): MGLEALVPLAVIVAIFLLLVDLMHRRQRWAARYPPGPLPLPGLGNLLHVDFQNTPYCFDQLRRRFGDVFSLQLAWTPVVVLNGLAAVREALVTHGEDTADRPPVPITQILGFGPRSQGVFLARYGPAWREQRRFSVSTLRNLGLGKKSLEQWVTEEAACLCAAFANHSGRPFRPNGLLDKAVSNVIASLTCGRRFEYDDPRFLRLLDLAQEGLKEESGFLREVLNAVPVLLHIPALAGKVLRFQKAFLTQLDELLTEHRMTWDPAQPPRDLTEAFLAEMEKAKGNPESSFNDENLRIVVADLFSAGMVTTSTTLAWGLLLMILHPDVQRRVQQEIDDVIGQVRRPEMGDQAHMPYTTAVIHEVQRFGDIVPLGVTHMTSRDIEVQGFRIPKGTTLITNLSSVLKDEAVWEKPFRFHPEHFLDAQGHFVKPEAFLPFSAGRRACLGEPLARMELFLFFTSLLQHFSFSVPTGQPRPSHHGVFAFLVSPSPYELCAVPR
Chain of Cytochrome P450 2C9 (Homo sapiens) (P11712 whole entry, looked up): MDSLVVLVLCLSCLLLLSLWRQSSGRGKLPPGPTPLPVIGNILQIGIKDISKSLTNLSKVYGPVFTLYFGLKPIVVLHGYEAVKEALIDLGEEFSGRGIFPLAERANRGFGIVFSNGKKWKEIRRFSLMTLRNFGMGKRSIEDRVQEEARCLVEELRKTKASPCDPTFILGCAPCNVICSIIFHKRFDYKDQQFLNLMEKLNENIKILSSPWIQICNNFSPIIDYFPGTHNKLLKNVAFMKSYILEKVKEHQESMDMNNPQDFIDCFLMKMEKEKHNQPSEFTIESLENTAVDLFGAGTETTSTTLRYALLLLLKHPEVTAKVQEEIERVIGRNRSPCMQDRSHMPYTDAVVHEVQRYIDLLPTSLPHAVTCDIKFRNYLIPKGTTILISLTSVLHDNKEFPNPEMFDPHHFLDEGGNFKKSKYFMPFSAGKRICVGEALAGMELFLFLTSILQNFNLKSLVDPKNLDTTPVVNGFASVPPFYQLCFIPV

For the molecule `CC(=O)OCC1OC(C#Cc2ccc(Cl)cc2)C=CC1OC(C)=O` (centres undefined), the Potency result in experiment [1] and in experiment [3] was “inactive” each time. Also, the activity change, negative = inhibition in experiment [2] is -14.6% [at 11.4 µM] (inactive) and -6.86% [at 11.4 µM] (inactive). Moreover, the Potency in experiment [4] was 1 µM (active) and inactive.

With `CC(=O)OCC1OC(C#CC(C)(C)C)C=CC1OC(C)=O` (centres undefined), the Potency entry in experiment [1], in experiment [3] and in experiment [4] was “inactive” each time. Further, in experiment [2], the activity change, negative = inhibition is -15.4% [at 11.4 µM] (inactive) and -10.3% [at 11.4 µM] (inactive).

In the case of `COC(=O)NC(CC(C)=O)c1ccco1` (centres undefined), the Potency result in experiment [1], in experiment [3] and in experiment [4] was “inactive” throughout. Besides, in experiment [2], the activity change, negative = inhibition is -19.2% [at 11.4 µM] (inactive).

As to `CCCC/C=C/C(NC(=O)c1ccc(C(F)(F)F)cc1)c1ccccc1` (centres undefined), the Potency in experiment [1] was 2000 nM (active). In addition, in experiment [5], the Potency result was “inactive”.

`COC(=O)NC(CC(C)=O)c1cccc(C)c1` (centres undefined): the Potency entry in experiment [1], in experiment [3] and in experiment [4] was “inactive” in each case. For the same molecule, in experiment [2], the activity change, negative = inhibition is -19.5% [at 11.4 µM] (inactive).

As for `C=CC[C@@H]1C=C[C@@H](O/N=C\c2ccc(C(=O)N3[C@H](c4ccc(C)cc4)[C@@H](C)CC[C@H]3C(=O)OC)cc2)[C@@H](CO)O1`, the Potency in experiment [1] is 3980 nM (active). Besides, in experiment [5], the activity change, positive = activation was -42.6% [at 11.4 µM] (inactive).

Regarding `COC(=O)NC(CC(C)=O)c1ccc(F)cc1` (centres undefined), the Potency entry in experiment [1], in experiment [3] and in experiment [4] was “inactive” throughout. Besides, the activity change, negative = inhibition in experiment [2] is -12% [at 11.4 µM] (inactive).

On to `COc1cc(O)c(C(=O)/C=C/c2ccccc2)c(O)c1`, for which the values for the Potency in experiment [1] and in experiment [4] were 2000 nM (active) and 1.58 µM (active), respectively. Moreover, in experiment [2], the activity change, negative = inhibition is -28.7% [at 11.4 µM] (inactive). Further, the Potency entry in experiment [3] is “inactive”.

Take `COC(=O)NC(c1cccc(F)c1)C(C(C)=O)C(=O)OC` (centres undefined): the Potency entry in experiment [1], in experiment [3] and in experiment [4] was “inactive” each time. Moreover, in experiment [2], the activity change, negative = inhibition is -17.1% [at 11.4 µM] (inactive).

For `CC(=O)Nc1ccc(C2NC(C(=O)O)CCC2C)cc1` (centres undefined), the Potency result in experiment [1], in experiment [3] and in experiment [4] was “inactive” each time. For the same molecule, the activity change, negative = inhibition in experiment [2] is -21% [at 11.4 µM] (inactive).

Turning to `CCCCc1nc2c(c3c1CC(C)OC3)CN(CCC(C)C)CC2` (centres undefined), the Potency result in experiment [1] and in experiment [4] was “inactive” throughout. Also, the Potency in experiment [2] is 3980 nM (active).

Take `CCOC(=O)[C@]1(C(/C=C/c2ccco2)NC(=O)OC)CCCC1=O` (some centres undefined): the Potency entry in experiment [1], in experiment [3] and in experiment [4] was “inactive” in each case. The activity change, negative = inhibition in experiment [2] is -21.5% [at 11.4 µM] (inactive).

`COC(=O)NC(c1cccc(C)c1)[C@]1(C(C)=O)CCCC1=O` (some centres undefined): the Potency result in experiment [1], in experiment [3] and in experiment [4] was “inactive” throughout. For the same molecule, the activity change, negative = inhibition in experiment [2] was -27.8% [at 11.4 µM] (inactive).

Consider `COC(=O)NC(/C(C(=O)OC)=C(\C)NCc1ccccc1)c1ccco1` (centres undefined), for which the Potency entry in experiment [1], in experiment [3] and in experiment [4] was “inactive” throughout. In addition, in experiment [2], the activity change, negative = inhibition was -20.3% [at 11.4 µM] (inactive).

As for `CCOC(=O)OCC1OC(c2ccccc2)C=CC1Oc1cccc(N(C)C)c1` (centres undefined), the Potency result in experiment [1] and in experiment [3] was “inactive” each time. For the same molecule, in experiment [5], the activity change, positive = activation was -50.1% [at 11.4 µM] (inactive).

On to `COc1cc(C2c3[nH]c4ccccc4c3CC3C(=O)N4C(Cc5c([nH]c6ccccc56)C4c4cc(OC)c(OC)c(OC)c4)C(=O)N32)cc(OC)c1OC` (centres undefined), for which the Potency entry in experiment [1], in experiment [3] and in experiment [4] was “inactive” each time. Further, in experiment [2], the activity change, negative = inhibition was -16.6% [at 11.4 µM] (inactive).

Consider `O=C(/C=N/O)NCCCCNC(=O)/C=N/O`, for which the Potency result in experiment [1], in experiment [3] and in experiment [4] was “inactive” each time. For the same molecule, the activity change, negative = inhibition in experiment [2] was -14.7% [at 11.4 µM] (inactive).

Regarding `O=C1C2Cc3c([nH]c4ccccc34)C(c3ccccc3)N2C(=O)C2Cc3c([nH]c4ccccc34)C(c3ccccc3)N12` (centres undefined), the Potency result in experiment [1], in experiment [3] and in experiment [4] was “inactive” each time. The activity change, negative = inhibition in experiment [2] was -20.8% [at 11.4 µM] (inactive).

For `Cc1ccc(C#CC2C=CC(Oc3ccc4c(c3)OCO4)C(CO)O2)c(C)c1` (centres undefined), the Potency entry in experiment [1], in experiment [3] and in experiment [4] was “inactive” each time. Further, in experiment [2], the activity change, negative = inhibition is -16.9% [at 11.4 µM] (inactive).

Consider `CC(C)C(=O)NC(=O)C1CCCN1C(=O)/C=C/c1ccccc1` (centres undefined), for which the Potency entry in experiment [1], in experiment [3] and in experiment [4] was “inactive” in each case. The activity change, negative = inhibition in experiment [2] is -10.1% [at 11.4 µM] (inactive).

Take `COC(=O)C/C=C/C(C)C(OC)c1ccccc1Br` (centres undefined): the Potency result in experiment [1], in experiment [3] and in experiment [4] was “inactive” throughout. In experiment [2], the activity change, negative = inhibition is -5.95% [at 11.4 µM] (inactive).

With `CCCNC(=O)OC[C@@H]1O[C@H](CCO/N=C\c2ccc(C(=O)N3[C@H](c4ccc(C)cc4)[C@@H](C)CC[C@H]3C(=O)OC)cc2)C=C[C@@H]1Oc1ccc(OC)cc1`, in experiment [1], the Potency was 3980 nM (active). Further, the activity change, positive = activation in experiment [5] was -51.6% [at 11.4 µM] (inactive).

Turning to `COC(=O)NC(c1ccc(Cl)cc1)C(C(C)=O)C(=O)OC` (centres undefined), the Potency entry in experiment [1] and in experiment [3] was “inactive” throughout. The activity change, negative = inhibition in experiment [2] was -15.4% [at 11.4 µM] (inactive). Further, in experiment [4], the Potency is 1.58 µM (active).

Turning to `CC12C=C(/C=C/c3ccccc3)C(C)(C1)C(c1ccccc1)CC2=O` (centres undefined), in experiment [1], the Potency result was “inactive”. Also, in experiment [5], the activity change, positive = activation is -52.8% [at 11.4 µM] (inactive).

Regarding `CO[C@H]1COC(=O)C/C=C\[C@H](C)[C@@H](OC)COC(=O)[C@H](C)COC(=O)C/C=C\[C@@H]1C`, the Potency entry in experiment [1] was “inactive”. Further, the activity change, positive = activation in experiment [5] was -33.7% [at 11.4 µM] (inactive).

Turning to `C=C/C1=C/Cc2ccccc2C(C[N+](=O)[O-])C(C(=O)OC)(C(=O)OC)C1` (centres undefined), the Potency entry in experiment [1] and in experiment [3] was “inactive” in each case. Further, in experiment [5], the activity change, positive = activation is -46.3% [at 11.4 µM] (inactive).

Regarding `CCCCCCCC#Cc1ccccc1/C=N/S(=O)C(C)(C)C` (centres undefined), the Potency result in experiment [1] and in experiment [3] was “inactive” in each case. In experiment [5], the activity change, positive = activation is -47.5% [at 11.4 µM] (inactive).
